# Data from PubChem BioAssay (NCATS).
# “And” between values parts separate entries of the source, which are not always exact repeats. Identical values can stand only once. Records with an inconclusive call do not appear. Entries that show only a call come without a potency. The source made the active and inactive calls. Unless noted, the call rests on the fitted dose curve.
# How the values were obtained:
# [1] = molecular target: Ubiquitin carboxyl-terminal hydrolase 1 (Homo sapiens) (UniProt O94782); test: Inhibitors of USP1/UAF1: Pilot qHTS (AID 504865; active means well fitted inhibition curve with a large enough effect; further: nearly all actives have a fitted effect of over 35% in size; further: potency means the concentration at half of the fitted maximal effect); details: purified USP1/UAF1, Ub-rhodamine cleavage fluorescence; series mostly up to 114 µM
# Summary of the method: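 Enzyme-free wells gave the negative control, while test wells held 1nM USP1/UAF1 preincubated with compound for 15 min at room temperature. Ub-Rho at 150nM final started the reaction, and fluorescence at 480/540 nm was recorded kinetically.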
# [2] = molecular target: DNA dC->dU-editing enzyme APOBEC-3G (Homo sapiens) (UniProt Q9HC16); test: qHTS for inhibitors of Vif-A3G interactions: Validation (AID 588379; active means well fitted inhibition curve with a large enough effect); details: Vif-A3G protein interaction assay; series mostly up to 46.1 µM
# Summary of the method: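 HeLa cells stably expressing Vif and A3G-eYFP, 700 cells/well, incubated overnight at 37 deg C, then exposed to compound overnight at 37 deg C. Inhibition of Vif-mediated degradation read as increased yellow fluorescence (Ex 488/Em 500-530) by laser-scanning cytometry.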
# [3] = molecular target: Glucocorticoid receptor (Homo sapiens) (UniProt P04150); test: qHTS assay for small molecule antagonists of glucocorticoid receptor signaling (AID 588533; active means well fitted inhibition curve with a large enough effect in the signal ratio, with a control signal flat, not every such curve was filed as active; the % refers to the signal ratio;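 further: cells stimulated with 2 nM dexamethasone as agonist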); details: HeLa MMTV-bla, GRE beta-lactamase ratio, antagonist mode, 18 h; series mostly up to 76.8 µM
# Summary of the method: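 Antagonist-mode qHTS: compound titrations added to GRE-bla HeLa cells, then dexamethasone 2 nM final; 18 h, 37 C. CCF4 FRET fluorescence normalized to dexamethasone and DMSO; IC50 from Hill fit.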
# [4] = molecular target: Peroxisome proliferator-activated receptor gamma (Homo sapiens) (UniProt P37231); test: qHTS assay for small molecule agonists of peroxisome proliferator-activated receptor gamma signaling (AID 588536; active means well fitted curve in the direction sought with a large enough effect in the signal ratio, with a control signal flat, not every such curve was filed as active; the % refers to the signal ratio); details: HEK293 PPARg-UAS-bla, beta-lactamase ratio, 16 h, percent of rosiglitazone response, DMSO as zero; series mostly up to 76.7 µM
# Summary of the method: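 Ratiometric blue/green fluorescence (405 nm excitation; 460 and 530 nm emission) from CCF4-loaded HEK293 reporter cells serves as signal. Exposure to test compounds lasts 16 h at 37 C in medium containing 1% charcoal/dextran-treated serum.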
# [5] = molecular target: Vitamin D3 receptor (Homo sapiens) (UniProt P11473); test: qHTS assay for small molecule antagonists of vitamin D receptor signaling (AID 588541); details: HEK293T VDR-UAS-bla, beta-lactamase ratio, antagonist mode; series mostly up to 76.7 µM;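 further: receptor activated by calcitriol during compound treatment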
# Summary of the method: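 VDR-UAS-bla HEK293T cells (2000/well, 2% charcoal-stripped FBS) were treated with titrated compounds plus 1-alpha,25-dihydroxyvitamin D3 (50 nM or 3 nM final) for 16 h at 37 C. CCF4 beta-lactamase fluorescence was read; Hill fits gave IC50.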
# [6] = molecular target: Vitamin D3 receptor (Homo sapiens) (UniProt P11473); test: qHTS assay for small molecule agonists of vitamin D receptor signaling (AID 588543); details: HEK293T VDR-UAS-bla, beta-lactamase ratio, 16 h; series mostly up to 76.8 µM
# Summary of the method: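 Measured: β-lactamase reporter activity (CCF4, 405 nm excitation, 460/530 nm emission) in HEK293T VDR-UAS-bla cells after 16 h compound exposure at 37 °C. Normalization against 50 nM 1α,25-dihydroxyvitamin D3 and DMSO; Hill-fit EC50.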
# [7] = qHTS assay for small molecule agonists of retinoid X receptor alpha signaling (AID 588544); details: HEK293T RXRa-UAS-bla, beta-lactamase reporter, 18 h; 530 nm emission
# [8] = molecular target: Retinoic acid receptor RXR-alpha (Homo sapiens) (UniProt P19793); test: as above; details: HEK293T RXRa-UAS-bla, beta-lactamase reporter, 18 h; series mostly up to 76.7 µM
# [9] = molecular target: Estrogen receptor (Homo sapiens) (UniProt P03372); test: qHTS assay for small molecule antagonists of estrogen receptor alpha signaling (AID 588513; active means well fitted curve in the direction sought with a large enough effect in the signal ratio, with a control signal flat, not every such curve was filed as active; the % refers to the signal ratio); details: ER-alpha-UAS-bla HEK293, beta-lactamase ratio, antagonist mode; series mostly up to 76.9 µM
# Summary of the method: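 Antagonist-mode qHTS in ER-alpha-UAS-bla HEK 293 cells: compound titration, 0.5nM estradiol for 18 h, CCF4 fluorescence, Hill-derived IC50.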
# [10] = molecular target: Estrogen receptor (Homo sapiens) (UniProt P03372); test: qHTS assay for small molecule agonists of estrogen receptor alpha signaling (AID 588514); details: ER-alpha-UAS-bla HEK293, beta-lactamase ratio, 18 h, percent of full estradiol response, vehicle zero; series mostly up to 76.8 µM; further: nearly all actives have a fitted effect of over 70% in size
# Summary of the method: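 ER-alpha-UAS-bla GripTite HEK 293 cells in medium with 2% charcoal/dextran-treated FBS were treated with compound titrations at 37 C for 18 hrs; beta-lactamase reporter read by CCF4 fluorescence after 2 hrs at RT.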
# [11] = molecular target: Bile acid receptor (Homo sapiens) (UniProt Q96RI1); test: qHTS assay for small molecule antagonists of farnesoid X receptor signaling (AID 588526); details: HEK293T FXR-UAS-bla, beta-lactamase ratio, antagonist mode; series mostly up to 76.7 µM
# Summary of the method: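 Concentration-response titrations were fitted to the Hill equation for half-maximal inhibition and maximal response, with data normalised to 50 uM chenodeoxycholic acid and DMSO control wells. Cells: FXR-UAS-bla HEK293T, dialyzed FBS.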
# [12] = molecular target: Glucocorticoid receptor (Homo sapiens) (UniProt P04150); test: qHTS assay for small molecule agonists of glucocorticoid receptor signaling (AID 588532; active means well fitted curve in the direction sought with a large enough effect in the signal ratio, with a control signal flat; the % refers to the signal ratio); details: HeLa MMTV-bla, beta-lactamase ratio, agonist, 18 h; stronger effect = higher value; percent of dexamethasone control, DMSO zero
# Summary of the method: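 Stimulation of a glucocorticoid response element-driven beta-lactamase gene was measured in HeLa cells. Responses were scaled between DMSO basal and 0.1 uM dexamethasone, then fitted for half-maximal stimulation.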
# [13] = qHTS assay for small molecule antagonists of peroxisome proliferator-activated receptor delta signaling (AID 588535; active means well fitted inhibition curve with a large enough effect in the signal ratio, with a control signal flat, not every such curve was filed as active; the % refers to the signal ratio;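 on max response: cells co-treated with a PPAR-delta agonist as stimulator during compound exposure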); details: HEK293T PPARd-UAS-bla, beta-lactamase FRET ratio, 18 h; 460 nm channel
# Summary of the method: (§1)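 GeneBLAzer PPAR-delta-UAS-bla HEK293T cells in medium with 2% charcoal/dextran FBS were preincubated 5 hrs at 37 C, then given compounds, incubated 18 hrs at 37 C, and read by CCF4 beta-lactamase fluorescence; IC50 from Hill fits.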
# [14] = molecular target: Peroxisome proliferator-activated receptor delta (Homo sapiens) (UniProt Q03181); test: as above; details: HEK293T PPARd-UAS-bla, beta-lactamase FRET ratio, 18 h; series mostly up to 76.7 µM
# Summary of the method: as §1
# [15] = molecular target: Androgen receptor (Homo sapiens) (UniProt P10275); test: qHTS assay for small molecule agonists of androgen receptor signaling (AID 588515; active means well fitted curve in the direction sought with a large enough effect in the signal ratio, with a control signal flat; the % refers to the signal ratio); details: AR-UAS-bla HEK293, beta-lactamase ratio, agonist 16 h; stronger effect = higher value
# Summary of the method: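 EC50 and efficacy came from Hill fits of titrations (up to 92 uM) normalized to 30 nM R1881 as 100% and DMSO as 0%. Compound exposure was 16 h at 37 C on AR-UAS-bla HEK293 cells, with a 405/460/530 nm CCF4 fluorescence read.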
# [16] = molecular target: Androgen receptor (Homo sapiens) (UniProt P10275); test: qHTS assay for small molecule antagonists of androgen receptor signaling (AID 588516; active means well fitted curve in the direction sought with a large enough effect in the signal ratio, with a control signal flat, not every such curve was filed as active; the % refers to the signal ratio); details: AR-UAS-bla HEK293, beta-lactamase ratio, antagonist mode, 16 h; series mostly up to 76.8 µM
# Summary of the method: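 Compounds tested in titration against 10 nM R1881 in AR-responsive bla reporter HEK 293 cells; CCF4 fluorescence (460/530 nm) after 16 h exposure gave IC50 and efficacy.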
# DNA dC->dU-editing enzyme APOBEC-3G (Homo sapiens), sequence (Q9HC16 whole entry, looked up): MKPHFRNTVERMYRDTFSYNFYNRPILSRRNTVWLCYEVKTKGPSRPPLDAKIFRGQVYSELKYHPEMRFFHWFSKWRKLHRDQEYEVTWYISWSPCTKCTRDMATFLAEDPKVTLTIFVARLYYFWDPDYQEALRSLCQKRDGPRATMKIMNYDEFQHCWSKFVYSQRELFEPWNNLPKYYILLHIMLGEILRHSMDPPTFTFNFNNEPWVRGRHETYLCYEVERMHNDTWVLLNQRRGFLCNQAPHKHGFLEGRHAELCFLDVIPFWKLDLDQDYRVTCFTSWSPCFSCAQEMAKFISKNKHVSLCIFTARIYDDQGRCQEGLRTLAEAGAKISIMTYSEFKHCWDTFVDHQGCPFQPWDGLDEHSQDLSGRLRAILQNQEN
# Peroxisome proliferator-activated receptor delta (Homo sapiens), sequence (Q03181 whole entry, looked up): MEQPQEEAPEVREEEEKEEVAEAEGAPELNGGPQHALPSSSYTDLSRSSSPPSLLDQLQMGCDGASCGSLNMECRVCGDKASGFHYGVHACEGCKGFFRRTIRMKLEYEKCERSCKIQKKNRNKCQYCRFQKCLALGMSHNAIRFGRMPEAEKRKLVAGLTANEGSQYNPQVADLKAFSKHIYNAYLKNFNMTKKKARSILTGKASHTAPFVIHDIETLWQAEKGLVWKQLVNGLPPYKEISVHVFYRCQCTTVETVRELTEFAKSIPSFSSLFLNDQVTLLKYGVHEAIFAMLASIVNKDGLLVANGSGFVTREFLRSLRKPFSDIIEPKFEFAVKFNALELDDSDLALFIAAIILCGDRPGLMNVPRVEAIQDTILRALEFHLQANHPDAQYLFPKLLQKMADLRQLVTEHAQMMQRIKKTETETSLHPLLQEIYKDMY
# Ubiquitin carboxyl-terminal hydrolase 1 (Homo sapiens), sequence (O94782 whole entry, looked up): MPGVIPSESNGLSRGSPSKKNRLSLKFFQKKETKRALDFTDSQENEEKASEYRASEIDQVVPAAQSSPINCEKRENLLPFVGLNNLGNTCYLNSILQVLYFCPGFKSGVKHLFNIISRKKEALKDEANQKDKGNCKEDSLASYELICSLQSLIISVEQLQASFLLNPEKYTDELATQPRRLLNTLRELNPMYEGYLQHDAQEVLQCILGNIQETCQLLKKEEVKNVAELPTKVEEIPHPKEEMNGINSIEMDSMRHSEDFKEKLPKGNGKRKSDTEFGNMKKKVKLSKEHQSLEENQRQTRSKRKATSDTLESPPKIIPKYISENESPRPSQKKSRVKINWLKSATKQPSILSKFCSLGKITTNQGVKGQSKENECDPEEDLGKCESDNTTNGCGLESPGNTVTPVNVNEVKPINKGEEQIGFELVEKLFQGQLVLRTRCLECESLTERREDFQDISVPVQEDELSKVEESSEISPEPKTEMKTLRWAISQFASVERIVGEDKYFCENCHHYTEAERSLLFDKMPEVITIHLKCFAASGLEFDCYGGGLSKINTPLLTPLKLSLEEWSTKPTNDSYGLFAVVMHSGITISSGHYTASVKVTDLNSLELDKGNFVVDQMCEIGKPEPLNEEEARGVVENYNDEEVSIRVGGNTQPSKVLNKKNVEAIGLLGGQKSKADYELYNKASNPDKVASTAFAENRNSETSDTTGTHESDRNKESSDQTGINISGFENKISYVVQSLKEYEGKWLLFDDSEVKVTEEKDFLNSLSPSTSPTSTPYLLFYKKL
# Vitamin D3 receptor (Homo sapiens), sequence (P11473 whole entry, looked up): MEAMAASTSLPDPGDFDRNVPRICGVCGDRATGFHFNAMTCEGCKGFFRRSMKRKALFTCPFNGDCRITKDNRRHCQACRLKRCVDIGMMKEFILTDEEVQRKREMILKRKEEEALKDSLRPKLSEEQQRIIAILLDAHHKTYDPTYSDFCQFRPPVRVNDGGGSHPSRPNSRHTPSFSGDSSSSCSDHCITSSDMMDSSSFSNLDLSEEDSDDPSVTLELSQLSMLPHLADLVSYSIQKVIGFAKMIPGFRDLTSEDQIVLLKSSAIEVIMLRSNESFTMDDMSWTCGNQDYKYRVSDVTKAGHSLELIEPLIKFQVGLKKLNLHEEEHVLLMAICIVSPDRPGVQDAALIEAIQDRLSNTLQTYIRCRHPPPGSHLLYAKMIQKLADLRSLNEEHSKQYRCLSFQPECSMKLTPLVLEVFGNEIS
# Retinoic acid receptor RXR-alpha (Homo sapiens), sequence (P19793 whole entry, looked up): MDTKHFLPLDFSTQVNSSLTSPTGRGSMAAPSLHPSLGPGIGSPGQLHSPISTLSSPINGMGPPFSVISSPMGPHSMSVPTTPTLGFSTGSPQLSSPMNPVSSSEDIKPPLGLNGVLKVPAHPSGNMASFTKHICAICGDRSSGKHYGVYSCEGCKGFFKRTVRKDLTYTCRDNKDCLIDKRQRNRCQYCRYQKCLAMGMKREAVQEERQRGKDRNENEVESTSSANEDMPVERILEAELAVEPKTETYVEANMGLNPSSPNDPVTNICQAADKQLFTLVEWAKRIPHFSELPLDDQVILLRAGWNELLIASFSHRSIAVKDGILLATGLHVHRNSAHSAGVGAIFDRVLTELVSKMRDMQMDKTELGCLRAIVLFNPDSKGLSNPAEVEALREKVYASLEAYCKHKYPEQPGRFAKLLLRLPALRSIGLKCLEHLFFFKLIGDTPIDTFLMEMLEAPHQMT
# Peroxisome proliferator-activated receptor gamma (Homo sapiens), sequence (P37231 whole entry, looked up): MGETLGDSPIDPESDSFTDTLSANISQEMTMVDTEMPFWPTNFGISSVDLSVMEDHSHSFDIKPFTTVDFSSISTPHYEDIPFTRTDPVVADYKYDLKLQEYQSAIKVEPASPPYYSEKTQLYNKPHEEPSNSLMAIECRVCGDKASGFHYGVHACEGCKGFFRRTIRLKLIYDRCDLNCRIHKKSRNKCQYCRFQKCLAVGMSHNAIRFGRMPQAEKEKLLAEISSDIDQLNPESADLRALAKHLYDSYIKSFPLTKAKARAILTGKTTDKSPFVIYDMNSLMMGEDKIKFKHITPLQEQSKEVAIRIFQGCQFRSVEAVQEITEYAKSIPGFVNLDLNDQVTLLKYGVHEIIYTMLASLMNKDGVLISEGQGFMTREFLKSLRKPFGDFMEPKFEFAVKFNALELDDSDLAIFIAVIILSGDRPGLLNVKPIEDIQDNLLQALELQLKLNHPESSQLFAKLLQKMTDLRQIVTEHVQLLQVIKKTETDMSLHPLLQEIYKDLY
# Estrogen receptor (Homo sapiens), sequence (P03372 whole entry, looked up): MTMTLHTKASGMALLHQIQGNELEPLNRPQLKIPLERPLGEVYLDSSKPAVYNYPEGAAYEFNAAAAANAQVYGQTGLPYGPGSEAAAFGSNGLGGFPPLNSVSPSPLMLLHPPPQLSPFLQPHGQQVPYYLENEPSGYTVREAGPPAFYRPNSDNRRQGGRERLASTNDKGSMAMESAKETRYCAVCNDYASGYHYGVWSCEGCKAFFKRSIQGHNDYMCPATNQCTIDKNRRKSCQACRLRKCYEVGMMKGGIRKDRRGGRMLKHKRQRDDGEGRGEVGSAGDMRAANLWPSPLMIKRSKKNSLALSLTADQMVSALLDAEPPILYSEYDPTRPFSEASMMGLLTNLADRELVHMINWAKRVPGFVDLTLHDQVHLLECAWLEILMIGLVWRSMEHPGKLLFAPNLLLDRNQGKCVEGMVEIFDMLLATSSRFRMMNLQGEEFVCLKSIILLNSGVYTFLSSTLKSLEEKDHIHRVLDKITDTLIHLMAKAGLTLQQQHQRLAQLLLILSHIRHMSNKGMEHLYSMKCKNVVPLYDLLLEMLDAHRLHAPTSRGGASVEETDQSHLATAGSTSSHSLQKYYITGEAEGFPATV
# Bile acid receptor (Homo sapiens), sequence (Q96RI1 whole entry, looked up): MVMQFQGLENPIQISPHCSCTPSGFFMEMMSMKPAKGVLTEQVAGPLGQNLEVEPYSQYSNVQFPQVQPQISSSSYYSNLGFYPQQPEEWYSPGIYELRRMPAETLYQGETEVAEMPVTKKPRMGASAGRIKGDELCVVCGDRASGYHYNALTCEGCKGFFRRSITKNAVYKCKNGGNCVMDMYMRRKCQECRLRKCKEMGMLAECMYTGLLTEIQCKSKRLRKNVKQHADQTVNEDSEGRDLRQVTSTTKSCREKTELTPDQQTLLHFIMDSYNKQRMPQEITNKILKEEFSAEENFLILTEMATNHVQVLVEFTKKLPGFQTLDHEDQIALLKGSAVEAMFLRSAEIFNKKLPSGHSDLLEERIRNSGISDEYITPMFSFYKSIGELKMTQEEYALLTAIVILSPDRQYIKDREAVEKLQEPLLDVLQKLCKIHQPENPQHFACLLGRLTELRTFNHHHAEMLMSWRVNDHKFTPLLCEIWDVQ
# Glucocorticoid receptor (Homo sapiens), sequence (P04150 whole entry, looked up): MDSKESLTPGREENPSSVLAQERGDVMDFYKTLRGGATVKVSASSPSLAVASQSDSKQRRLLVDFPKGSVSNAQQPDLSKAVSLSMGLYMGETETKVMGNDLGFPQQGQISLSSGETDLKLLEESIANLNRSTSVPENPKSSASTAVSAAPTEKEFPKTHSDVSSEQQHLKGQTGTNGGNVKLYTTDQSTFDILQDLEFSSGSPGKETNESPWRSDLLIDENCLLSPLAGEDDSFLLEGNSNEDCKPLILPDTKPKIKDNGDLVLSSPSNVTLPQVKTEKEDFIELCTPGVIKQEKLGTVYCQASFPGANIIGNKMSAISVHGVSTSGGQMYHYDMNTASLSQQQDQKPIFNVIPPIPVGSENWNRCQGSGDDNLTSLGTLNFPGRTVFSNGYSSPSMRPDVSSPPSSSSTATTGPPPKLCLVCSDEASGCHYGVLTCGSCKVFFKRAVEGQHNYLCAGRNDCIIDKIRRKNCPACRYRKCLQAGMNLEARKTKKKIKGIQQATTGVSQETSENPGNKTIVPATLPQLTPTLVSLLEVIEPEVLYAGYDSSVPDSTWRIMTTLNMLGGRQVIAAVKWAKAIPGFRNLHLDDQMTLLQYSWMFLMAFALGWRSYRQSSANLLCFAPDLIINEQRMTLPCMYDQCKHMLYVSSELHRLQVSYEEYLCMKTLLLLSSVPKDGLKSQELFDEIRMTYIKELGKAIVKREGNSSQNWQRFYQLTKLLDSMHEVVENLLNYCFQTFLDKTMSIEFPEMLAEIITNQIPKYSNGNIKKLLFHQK
structure (smiles),measurement,setting,value
OC[C@H]1O[C@@H](O[C@@H]2[C@@H](CO)O[C@](O)(CO)[C@H]2O)[C@H](O)[C@@H](O)[C@H]1O,Potency,[1],inactive
same,outcome,[2],inactive
O=C(O)[C@@H]1CSCN1,Potency,[1],inactive
CCCCCCCCCCCCOS(=O)(=O)O,Potency,[1],79.4 µM (active)
same,outcome,[3],inactive
same,outcome,[4],inactive
same,outcome,[5],inactive
same,outcome,[6],inactive
same,max response,[7],-1.31% [middle of 4 runs]
same,outcome,[8],inactive
O=S(=O)(O)NC1CCCCC1,Potency,[1],inactive
same,outcome,[5],inactive
same,outcome,[6],inactive
COc1ccccc1O,Potency,[1],inactive
same,outcome,[9],inactive
same,outcome,[10],inactive
same,outcome,[11],inactive
same,activation,[12],0.59% (inactive) and 4.92% (inactive) and -0.396% (inactive)
same,outcome,[3],inactive
same,max response,[13],-6.63% and -4.79%
same,outcome,[14],inactive
same,outcome,[4],inactive
same,outcome,[5],inactive
same,outcome,[6],inactive
same,max response,[7],-7.45% and -9.73% and 7.42%
same,outcome,[8],inactive
NCCNCCNCCN,Potency,[1],inactive
same,outcome,[11],inactive
same,activation,[12],21.8% (inactive)
same,outcome,[3],inactive
same,max response,[13],26%
same,outcome,[14],inactive
same,outcome,[5],inactive
same,outcome,[6],inactive
same,max response,[7],1.23%
same,outcome,[8],inactive
Cc1cc(CC(=O)O)n(C)c1C(=O)c1ccc(Cl)cc1,Potency,[1],inactive
same,outcome,[11],inactive
same,activation,[12],-2.23% (inactive)
same,outcome,[3],inactive
same,outcome,[5],inactive
same,outcome,[6],inactive
CCOC(=O)c1ccc(O)cc1,Potency,[1],inactive
same,outcome,[9],inactive
same,outcome,[11],inactive
same,outcome,[3],inactive
same,max response,[13],-12.7%
same,outcome,[14],inactive
same,outcome,[6],inactive
same,max response,[7],3.41%
same,outcome,[8],inactive
Oc1cccc(O)c1,Potency,[1],inactive
same,outcome,[9],inactive
same,activation,[12],1.81% (inactive)
same,outcome,[3],inactive
same,max response,[13],15.8%
same,outcome,[14],inactive
same,outcome,[4],inactive
same,outcome,[5],inactive
same,outcome,[6],inactive
same,max response,[7],-9.49%
same,outcome,[8],inactive
CCCCOC(=O)c1ccc(O)cc1,Potency,[1],inactive
same,outcome,[11],inactive
same,activation,[12],-4.25% (inactive) and 1.71% (inactive)
same,outcome,[3],inactive
same,max response,[13],-14.2%
same,outcome,[14],inactive
same,outcome,[5],inactive
same,outcome,[6],inactive
same,max response,[7],0.828% and -8.13%
same,outcome,[8],inactive
CC(C)(C)NCC(O)COc1ccc(NC(=O)NC2CCCCC2)cc1 (stereo not drawn),Potency,[1],inactive
Cc1c(O)cccc1C(=O)N[C@@H](CSc1ccccc1)[C@H](O)CN1C[C@H]2CCCC[C@H]2C[C@H]1C(=O)NC(C)(C)C,Potency,[1],inactive
same,outcome,[6],inactive
N[C@@H](CSCCCO)C(=O)O,Potency,[1],inactive
O=C1O[C@H]([C@@H](O)CO)C(O)=C1O,Potency,[1],inactive
same,activation,[12],1.61% (inactive) and 16.4% (inactive)
same,outcome,[3],inactive
same,max response,[13],-14.8%
same,outcome,[14],inactive
same,outcome,[4],inactive
same,max response,[7],-15.9% and -7.94%
same,outcome,[8],inactive
NC(=O)N/N=C/c1ccc([N+](=O)[O-])o1,Potency,[1],inactive
same,outcome,[10],inactive
same,activation,[12],-5.85% (inactive) and -2.6% (inactive)
same,outcome,[3],inactive
same,max response,[13],4.74%
same,outcome,[14],inactive
same,outcome,[4],inactive
same,outcome,[5],inactive
same,outcome,[6],inactive
CCCCC(CC)COC(=O)c1ccccc1O (stereo not drawn),Potency,[1],inactive
same,outcome,[9],inactive
same,outcome,[10],inactive
same,activation,[12],-10.3% (inactive)
same,outcome,[3],inactive
same,max response,[13],-34.6%
same,outcome,[14],inactive
same,outcome,[4],inactive
same,outcome,[5],inactive
same,outcome,[6],inactive
same,max response,[7],-12.2%
same,outcome,[8],inactive
CCCc1c(OCCCCc2nn[nH]n2)ccc(C(C)=O)c1O,outcome,[11],inactive
same,activation,[12],-8.74% (inactive)
same,outcome,[3],inactive
O=c1cc[nH]c(=S)[nH]1,Potency,[1],inactive
Cc1cccc(Nc2cc(Cl)nc(SCC(=O)O)n2)c1C,Potency,[1],inactive
same,outcome,[2],inactive
same,outcome,[9],inactive
same,outcome,[10],inactive
same,activation,[15],4.07% (inactive)
same,activation,[12],-9.26% (inactive)
same,outcome,[4],inactive
same,outcome,[5],inactive
same,max response,[7],-6%
same,outcome,[8],inactive
O=C(O)CN1C(=O)c2cccc3cccc(c23)C1=O,Potency,[1],inactive
same,outcome,[2],inactive
CC(O)COc1ccccc1 (stereo not drawn),Potency,[1],inactive
same,activation,[15],4.06% (inactive)
same,outcome,[16],inactive
same,outcome,[11],inactive
same,activation,[12],-13.7% (inactive)
same,outcome,[3],inactive
same,max response,[13],6.24%
same,outcome,[14],inactive
same,outcome,[4],inactive
same,outcome,[5],inactive
same,outcome,[6],inactive
same,max response,[7],-14.5%
same,outcome,[8],inactive
O=C(O)COc1nn(Cc2ccccc2)c2ccccc12,Potency,[1],inactive
C[C@@H]1CN(c2c(F)c(F)c3c(=O)c(C(=O)O)cn(C4CC4)c3c2F)C[C@H](C)N1,Potency,[1],inactive
CCN(CC)CCSC(=O)C(c1ccccc1)c1ccccc1,Potency,[1],inactive
O=C1c2c(O)cccc2Cc2cccc(O)c21,outcome,[11],inactive
same,activation,[12],-1.63% (inactive)
same,outcome,[3],inactive
same,max response,[13],-22%
same,outcome,[14],inactive
same,outcome,[4],inactive
same,max response,[7],-24.2%
same,outcome,[8],inactive
Nc1ccc(S(=O)(=O)Nc2nccs2)cc1,Potency,[1],inactive
same,outcome,[9],inactive
same,outcome,[10],inactive
same,activation,[12],-6.26% (inactive)
same,outcome,[3],inactive
same,outcome,[4],inactive
same,outcome,[5],inactive
same,outcome,[6],inactive
same,max response,[7],11.3%
same,outcome,[8],inactive
CC1(C)[C@@H]2CC[C@@]1(C)C(=O)C2,Potency,[1],inactive
same,outcome,[2],inactive
same,outcome,[9],inactive
same,outcome,[10],inactive
same,activation,[12],6.36% (inactive)
same,outcome,[3],inactive
same,max response,[13],5.89%
same,outcome,[14],inactive
same,outcome,[5],inactive
same,outcome,[6],inactive
same,max response,[7],-8.55%
same,outcome,[8],inactive
CC(=O)c1ccc2c(c1)N(CCCN(C)C)c1ccccc1S2,Potency,[1],inactive
